Reference: PubChem BioAssay (Tox21)
Where “and” joins values, the source holds several entries; their conditions need not be identical. Identical values can stand only once. Some structures have more than one record in an assay (separate samples or runs), and their calls can disagree. Calls of active or inactive are those of the source. A call without a number means that no potency is given here. Unless noted, calls come from the whole dose curve; as a rule, active = well fitted curve in the direction sought with a large enough effect in the repeat runs; inconclusive = weak or mixed curves; inactive = no such curve, though single readings can be large; an effect the other way counts as inactive or inconclusive.

Experiments:
[1] = qHTS assay to identify small molecule antagonists of the thyroid receptor (TR) signaling pathway - cell viability counter screen (AID 743064); note: nearly all actives have a fitted effect of over 50% in size; note: potency is the fitted concentration of half-maximal effect
In short: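 Compounds were tested on GH3.TRE-Luc cells in the presence of T3 at 1 nM final. Following 23.5 h at 37 °C, cell viability was quantified by CellTiter-Fluor.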

[2] = target: Estrogen receptor (Homo sapiens) (UniProt P03372); assay: qHTS assay to identify small molecule antagonists of the estrogen receptor alpha (ER-alpha) signaling pathway (AID 743069; active = well fitted curve in the direction sought with a large enough effect in the signal ratio in the repeat runs, not every such curve was filed as active; inconclusive = weak or mixed curves, or effect the other way; inactive = no such curve, though single readings can be large or run the other way; the % refers to the signal ratio)
Chain of Estrogen receptor (Homo sapiens) (P03372 whole entry, looked up): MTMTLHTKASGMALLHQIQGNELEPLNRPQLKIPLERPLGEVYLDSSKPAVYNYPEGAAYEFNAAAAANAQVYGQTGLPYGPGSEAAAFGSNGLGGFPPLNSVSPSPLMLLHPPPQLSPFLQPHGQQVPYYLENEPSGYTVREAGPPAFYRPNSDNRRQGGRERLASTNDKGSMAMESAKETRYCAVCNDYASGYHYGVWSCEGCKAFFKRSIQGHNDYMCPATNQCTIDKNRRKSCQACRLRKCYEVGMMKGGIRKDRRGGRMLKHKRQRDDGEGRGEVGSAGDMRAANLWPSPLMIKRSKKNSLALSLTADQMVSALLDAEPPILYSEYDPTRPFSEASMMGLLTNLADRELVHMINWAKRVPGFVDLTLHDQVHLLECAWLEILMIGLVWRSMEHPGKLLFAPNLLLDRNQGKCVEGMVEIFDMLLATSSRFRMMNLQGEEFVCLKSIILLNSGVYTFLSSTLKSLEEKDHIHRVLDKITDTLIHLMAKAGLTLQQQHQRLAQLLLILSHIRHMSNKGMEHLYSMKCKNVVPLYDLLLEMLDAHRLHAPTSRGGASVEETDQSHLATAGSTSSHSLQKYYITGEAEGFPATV
In short: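 A 17beta-estradiol challenge was applied right after compound transfer to ER-alpha-UAS-bla HEK293 cells previously kept in charcoal-stripped serum. Plates stood 18 hr at 37C and 5% CO2; fluorescence was read following 2 hr FRET substrate loading at room temperature.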

[3] = qHTS assay to identify small molecule antagonists of the estrogen receptor alpha (ER-alpha) signaling pathway - cell viability counter screen (AID 743074; calls by dose curve;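 note: HEK293 cells carrying ER-alpha-UAS-bla reporter stimulated with 17beta-estradiol; nearly all actives have a fitted effect of over 45% in size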)
[4] = target: Estrogen receptor (Homo sapiens) (UniProt P03372); assay: qHTS assay to identify small molecule agonists of the estrogen receptor alpha (ER-alpha) signaling pathway (AID 743075; calls by dose curve;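 note: HEK293 GripTite cells with ER-alpha and UAS-driven beta-lactamase reporter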; note: potency is the fitted concentration of half-maximal effect)
[5] = target: Estrogen receptor (Homo sapiens) (UniProt P03372); assay: qHTS assay to identify small molecule agonists of the estrogen receptor alpha (ER-alpha) signaling pathway using the BG1 cell line (AID 743079); conditions: BG1Luc4E2 cells, ERE-luciferase agonist, 22 h; note: nearly all actives have a fitted effect of over 20% in size; note: potency is the fitted concentration of half-maximal effect
[6] = qHTS assay to identify small molecule antagonists of the estrogen receptor alpha (ER-alpha) signaling pathway using the BG1 cell line (AID 743080; calls by dose curve;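 note: BG1 cells stimulated with 17beta-estradiol alongside compound; nearly all actives have a fitted effect of over 25% in size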; note: potency is the fitted concentration of half-maximal effect)
In short: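 Endogenous full-length ER-alpha in BG1-Luc-4E2 cells drives a stably integrated 4×ERE luciferase gene; compounds were tested against 17beta-estradiol over 21.5 h, with luminescence and multiplexed viability fluorescence recorded.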

[7] = qHTS assay to identify small molecule antagonists of the estrogen receptor alpha (ER-alpha) signaling pathway using the BG1 cell line - cell viability counter screen (AID 743081);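 note: compound given together with 17beta-estradiol as the ER stimulus; nearly all actives have a fitted effect of over 45% in size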
Aromatase (Homo sapiens) = Aromatase (Homo sapiens) (UniProt P11511); assay: qHTS assay to identify aromatase inhibitors (AID 743083); note: nearly all actives have a fitted effect of over 55% in size; note: potency is the fitted concentration of half-maximal effect
Chain of Aromatase (Homo sapiens) (P11511 whole entry, looked up): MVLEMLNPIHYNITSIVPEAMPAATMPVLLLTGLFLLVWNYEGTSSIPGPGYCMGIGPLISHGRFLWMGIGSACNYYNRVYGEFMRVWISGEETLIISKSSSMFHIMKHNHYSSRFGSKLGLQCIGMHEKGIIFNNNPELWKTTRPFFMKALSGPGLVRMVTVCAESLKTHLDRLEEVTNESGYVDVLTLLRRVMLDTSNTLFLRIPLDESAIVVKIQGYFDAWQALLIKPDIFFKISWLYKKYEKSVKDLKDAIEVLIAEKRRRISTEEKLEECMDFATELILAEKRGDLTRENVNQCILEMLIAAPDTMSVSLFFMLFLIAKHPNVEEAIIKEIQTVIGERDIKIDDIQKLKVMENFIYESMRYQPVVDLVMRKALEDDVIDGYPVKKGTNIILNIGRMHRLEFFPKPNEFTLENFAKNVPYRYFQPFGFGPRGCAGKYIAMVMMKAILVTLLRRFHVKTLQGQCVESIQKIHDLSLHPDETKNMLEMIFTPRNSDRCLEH

[8] = qHTS assay to identify aromatase inhibitors - cell viability counter screen (AID 743084);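 note: cells stimulated with testosterone during compound exposure; nearly all actives have a fitted effect of over 55% in size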; note: potency is the fitted concentration of half-maximal effect
[9] = target: Aryl hydrocarbon receptor (Homo sapiens) (UniProt P35869); assay: qHTS assay to identify small molecule that activate the aryl hydrocarbon receptor (AhR) signaling pathway (AID 743085);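 note: HG2L7.5c1 human HepG2 liver cells with stably integrated DRE-driven firefly reporter; nearly all actives have a fitted effect of over 15% in size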
Chain of Aryl hydrocarbon receptor (Homo sapiens) (P35869 whole entry, looked up): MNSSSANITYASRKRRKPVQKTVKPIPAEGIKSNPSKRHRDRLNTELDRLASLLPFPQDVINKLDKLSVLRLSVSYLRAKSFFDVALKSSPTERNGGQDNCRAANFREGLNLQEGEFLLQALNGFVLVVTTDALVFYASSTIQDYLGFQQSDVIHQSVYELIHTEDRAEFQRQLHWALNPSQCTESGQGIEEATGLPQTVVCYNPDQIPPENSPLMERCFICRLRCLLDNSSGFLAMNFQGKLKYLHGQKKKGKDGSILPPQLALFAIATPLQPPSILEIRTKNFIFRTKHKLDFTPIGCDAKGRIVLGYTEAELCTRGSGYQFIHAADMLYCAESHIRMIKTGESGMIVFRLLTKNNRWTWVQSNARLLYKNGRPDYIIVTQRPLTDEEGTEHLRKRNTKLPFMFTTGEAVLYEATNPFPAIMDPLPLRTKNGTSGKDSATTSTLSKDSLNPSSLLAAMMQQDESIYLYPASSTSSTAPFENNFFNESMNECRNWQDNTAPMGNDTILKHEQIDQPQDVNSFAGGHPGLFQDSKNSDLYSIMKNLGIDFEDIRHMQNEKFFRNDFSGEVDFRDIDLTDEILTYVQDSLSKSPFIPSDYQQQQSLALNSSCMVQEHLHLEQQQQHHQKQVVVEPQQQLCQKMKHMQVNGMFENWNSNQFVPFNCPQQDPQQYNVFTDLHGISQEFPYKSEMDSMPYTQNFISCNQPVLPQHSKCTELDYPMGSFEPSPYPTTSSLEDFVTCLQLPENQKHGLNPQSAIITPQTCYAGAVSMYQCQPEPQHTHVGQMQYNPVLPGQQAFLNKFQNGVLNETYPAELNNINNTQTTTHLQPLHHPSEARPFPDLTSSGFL
In short: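 24 h compound exposure, 37C, HepG2-derived HG2L7.5c1 cells with DRE-responsive luciferase. Readouts: fluorescence viability, then luminescence at room temperature after 30 min.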

[10] = qHTS assay to identify small molecule that activate the aryl hydrocarbon receptor (AhR) signaling pathway - cell viability counter screen (AID 743086);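 note: HepG2 liver cells carrying the AhR DRE luciferase reporter; nearly all actives have a fitted effect of over 45% in size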
In short: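 HepG2-AhR-luc (HG2L7.5c1) cells, 4000/well, were preincubated 5 h at 37C, exposed to compound in qHTS format for 24 hr at 37C, then given CellTiter-Fluor for 30 min; viability was read as fluorescence in the reporter wells.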

[11] = target: Peroxisome proliferator-activated receptor gamma (Homo sapiens) (UniProt P37231); assay: qHTS assay to identify small molecule agonists of the peroxisome proliferator-activated receptor gamma (PPARg) signaling pathway (AID 743094; active = well fitted activation curve with a large enough effect in the signal ratio in the repeat runs, not every such curve was filed as active; inconclusive = weak or mixed curves, or effect the other way; inactive = no such curve, though single readings can be large or run the other way; the % refers to the signal ratio)
Chain of Peroxisome proliferator-activated receptor gamma (Homo sapiens) (P37231 whole entry, looked up): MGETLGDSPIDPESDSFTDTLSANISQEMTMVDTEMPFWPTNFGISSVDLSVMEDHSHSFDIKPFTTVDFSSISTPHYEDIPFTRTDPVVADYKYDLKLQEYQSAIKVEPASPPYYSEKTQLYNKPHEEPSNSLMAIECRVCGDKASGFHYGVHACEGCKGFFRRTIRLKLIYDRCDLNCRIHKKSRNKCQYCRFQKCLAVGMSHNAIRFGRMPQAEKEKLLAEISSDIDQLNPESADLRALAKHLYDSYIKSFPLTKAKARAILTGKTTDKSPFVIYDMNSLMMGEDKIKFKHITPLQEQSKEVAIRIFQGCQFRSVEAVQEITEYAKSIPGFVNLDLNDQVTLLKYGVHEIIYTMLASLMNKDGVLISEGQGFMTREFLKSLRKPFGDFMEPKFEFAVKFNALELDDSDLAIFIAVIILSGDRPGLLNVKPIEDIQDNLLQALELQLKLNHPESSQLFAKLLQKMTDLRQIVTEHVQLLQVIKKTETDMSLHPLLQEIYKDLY
In short: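 Agonist activity was taken from a beta-lactamase reporter (FRET substrate, 1 h at room temperature) in HEK293H cells carrying a PPARg UAS-bla construct. Compounds in DMSO were incubated 17 h at 37C after a 5 h cell pre-incubation.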

[12] = qHTS assay for small molecule agonists of the antioxidant response element (ARE) signaling pathway (AID 743202; active = well fitted activation curve with a large enough effect in the signal ratio in the repeat runs, not every such curve was filed as active; inconclusive = weak or mixed curves, or effect the other way; inactive = no such curve, though single readings can be large or run the other way; the % refers to the signal ratio)
In short: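 Following a 16 h, 37 C exposure of reporter HepG2 cells (ARE-driven beta-lactamase, 2,000 cells/well) to compounds, FRET substrate was applied for 2 h at room temperature and fluorescence intensity recorded.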

[13] = qHTS assay for small molecule agonists of the antioxidant response element (ARE) signaling pathway - cell viability counter screen (AID 743203; calls by dose curve; note: nearly all actives have a fitted effect of over 55% in size)
In short: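 Viability counter screen: CellTiter-Glo luminescence, read after 30 min at room temperature, in ARE-bla HepG2 wells. Compound exposure lasted 16 h at 37C/5% CO2, following a 5 h pre-incubation of the cells after plating.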

[14] = qHTS assay for small molecule activators of the heat shock response signaling pathway - cell viability counter screen (AID 743209); note: nearly all actives have a fitted effect of over 50% in size
In short: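 Cytotoxicity counter screen run in the same wells as the heat-shock bla reporter assay: HeLa HSE-bla cells, 5 h compound exposure at 37 C, viability read by CellTiter-Glo luminescence.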

[15] = tested on: thyroid hormone receptor (rat, GH3 cells); assay: qHTS assay to identify small molecule agonists of the thyroid receptor (TR) signaling pathway (AID 743066; calls by dose curve)
[16] = target: Peroxisome proliferator-activated receptor gamma (Homo sapiens) (UniProt P37231); assay: qHTS assay to identify small molecule antagonists of the peroxisome proliferator-activated receptor gamma (PPARg) signaling pathway (AID 743191; calls by dose curve; note: nearly all actives have a fitted effect of over 30% in size)
In short: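 GeneBLAzer PPARg UAS-bla HEK293H cells carrying a UAS-driven beta-lactamase reporter were plated at 3000 cells/well, preincubated 5 h at 37C, then given compound for 17 h at 37C; LiveBLAzer B/G FRET substrate was read after 1 h at room temperature.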

[17] = qHTS assay for small molecule activators of the heat shock response signaling pathway (AID 743210; active = well fitted activation curve with a large enough effect in the signal ratio in the repeat runs, with a control signal flat, not every such curve was filed as active; inconclusive = weak or mixed curves; the % refers to the signal ratio)
In short: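 Heat shock element–beta-lactamase HeLa reporter cells; qHTS with compounds for 5 h at 37 C; detection by FRET substrate fluorescence after 2.5 h at RT.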

[18] = qHTS assay to identify small molecule antagonists of the peroxisome proliferator-activated receptor gamma (PPARg) signaling pathway - cell viability counter screen (AID 743194); conditions: Potency: co-treated with 50 nM rosiglitazone; note: nearly all actives have a fitted effect of over 55% in size
In short: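 PPARg-UAS-bla HEK293H cells were plated, rested 5 h at 37 C, then treated with compounds plus rosiglitazone (50 nM final) for 17 h at 37 C; viability was then read by CellTiter-Glo luminescence after 30 min at room temperature.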

[19] = qHTS assay to identify small molecule antagonists of the thyroid receptor (TR) signaling pathway (AID 743065); note: nearly all actives have a fitted effect of over 55% in size; note: potency is the fitted concentration of half-maximal effect
In short: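 GH3.TRE-Luc rat pituitary cells carrying two TR response elements driving luciferase were plated for 4 h, given compound plus 1 nM T3 (final), and incubated 23.5 h at 37 C. ONE-Glo luminescence measured reporter inhibition; CellTiter-Fluor fluorescence tracked cytotoxicity.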

COC(=O)C1=CCCN(C)C1
Potency [1]: inactive
Potency [2]: inactive
outcome [3]: inactive
Potency [4]: inactive
activation ([5]; at 70.3 µM (top of the series)): 0.989% (inactive)
Potency [6]: inactive
Potency [7]: inactive
Potency (Aromatase (Homo sapiens)): inactive
Potency [8]: inactive
Potency [9]: inactive
outcome [10]: inactive
outcome [11]: inactive
Potency [12]: inactive
Potency [13]: inactive
Potency [14]: inactive

CN(C)CCc1ccc(O)cc1
Potency [1]: inactive
Potency [15]: inactive
outcome [3]: inactive
Potency [7]: inactive
Potency (Aromatase (Homo sapiens)): inactive
Potency [8]: inactive
Potency [9]: inactive
outcome [10]: inactive
outcome [11]: inactive
Potency [16]: inactive
Potency [12]: inactive
Potency [13]: inactive
outcome [17]: inactive

Oc1c(Cl)cccc1Cl
Potency [1]: inactive
Potency [15]: inactive
outcome [3]: inactive
Potency [4]: inactive
activation ([5]; at 70.3 µM (top of the series)): 20.4% (inactive)
Potency [6]: inactive
Potency [7]: inactive
Potency (Aromatase (Homo sapiens)): inactive
Potency [8]: inactive
Potency [9]: inactive
outcome [10]: inactive
Potency [16]: inactive
Potency [18]: inactive
Potency [13]: inactive
Potency [14]: inactive

N#CC(O)c1ccccc1 (stereo not given)
Potency [19]: inactive
Potency [15]: inactive
outcome [3]: inactive
Potency [7]: inactive
Potency (Aromatase (Homo sapiens)): inactive
Potency [8]: inactive
Potency [9]: inactive
outcome [10]: inactive
Potency [16]: inactive
Potency [12]: inactive
Potency [13]: inactive
outcome [17]: inactive

Cc1ccccc1CO[C@@H]1C[C@@]2(C(C)C)CC[C@]1(C)O2
Potency [1]: inactive
Potency [15]: inactive
outcome [3]: inactive
Potency [7]: inactive
Potency [8]: inactive
outcome [10]: inactive
Potency [16]: inactive
Potency [18]: inactive
Potency [12]: inactive
Potency [13]: inactive
Potency [14]: inactive
outcome [17]: inactive

CCN(CC)c1nc(C)cc(OP(=S)(OC)OC)n1
Potency [19]: 61.1 µM (active)
Potency [15]: inactive
Potency [2]: inactive
outcome [3]: inactive
Potency [4]: inactive
activation ([5]; at 70.3 µM (top of the series)): 4.15% (inactive)
Potency [6]: inactive
Potency [7]: inactive
Potency [8]: inactive
outcome [10]: inactive
outcome [11]: inactive
Potency [18]: inactive
Potency [13]: inactive
Potency [14]: inactive
outcome [17]: inactive

C[C@H]1CCC[C@H](O)CCCCCc2cc(O)cc(O)c2C(=O)O1
Potency [1]: inactive and 54.9 µM (active)
Potency [2]: inactive
outcome [3]: inactive
Potency [4]: 848 nM [inconclusive] (active) and 175 nM [inconclusive] (active)
activation ([5]; at 70.3 µM (top of the series)): -0.266% (active)
activation ([5]; at 95 µM (top of the series)): -52.7% (active)
Potency [6]: 23.7 µM (active)
Potency [7]: inactive
Potency (Aromatase (Homo sapiens)): 61.6 µM (active)
Potency [8]: 43.6 µM (active)
outcome [10]: inactive
Potency [14]: inactive

CC(C)[N+](=O)[O-]
Potency [1]: inactive
Potency [15]: inactive
outcome [3]: inactive
Potency [7]: inactive
Potency (Aromatase (Homo sapiens)): inactive
Potency [8]: inactive
Potency [9]: inactive
outcome [10]: inactive
Potency [18]: inactive
Potency [12]: inactive
Potency [14]: inactive

N#Cc1c(Cl)cccc1Cl
Potency [19]: inactive
Potency [15]: inactive
Potency [2]: inactive
outcome [3]: inactive
Potency [4]: inactive
activation ([5]; at 70.3 µM (top of the series)): -1.9% (inactive)
Potency [6]: inactive
Potency [7]: inactive
Potency (Aromatase (Homo sapiens)): inactive
Potency [8]: inactive
Potency [9]: inactive
outcome [10]: inactive
outcome [11]: inactive
Potency [16]: inactive
Potency [18]: inactive
Potency [12]: inactive
Potency [14]: inactive
outcome [17]: inactive

CCc1cc2c(s1)-n1c(C)nnc1CN=C2c1ccccc1Cl
Potency [1]: inactive
Potency [15]: inactive
outcome [3]: inactive
Potency [4]: inactive
Potency [6]: 11.9 µM (active)
Potency (Aromatase (Homo sapiens)): inactive
Potency [8]: inactive
Potency [9]: inactive
outcome [10]: inactive
outcome [11]: inactive
Potency [12]: inactive
Potency [14]: inactive
outcome [17]: inactive

CC(C=O)Cc1ccc2c(c1)OCO2 (stereo not given)
Potency [1]: inactive
Potency [15]: inactive
outcome [3]: inactive
Potency [7]: inactive
Potency (Aromatase (Homo sapiens)): inactive
outcome [10]: inactive
Potency [18]: inactive
Potency [12]: inactive
Potency [13]: inactive
Potency [14]: inactive
outcome [17]: inactive

C#C[C@]1(O)C=C[C@H]2[C@@H]3CCC4=CC(=O)CC[C@@H]4[C@H]3CC[C@@]21CC
Potency [19]: 11.9 µM (active)
Potency [15]: inactive
outcome [3]: inactive
Potency [4]: 535 nM [inconclusive] (active)
Potency [5]: 0.168 µM (active)
Potency [6]: inactive
Potency [7]: inactive
Potency (Aromatase (Homo sapiens)): inactive
Potency [8]: inactive
Potency [9]: inactive
outcome [10]: inactive
Potency [18]: inactive
Potency [14]: inactive
outcome [17]: inactive

ClCC(Cl)(Cl)Cl
Potency [1]: inactive
Potency [2]: inactive
outcome [3]: inactive
Potency [4]: inactive
activation ([5]; at 95 µM (top of the series)): 9.47% (inactive)
Potency [6]: inactive
Potency [7]: inactive
Potency (Aromatase (Homo sapiens)): inactive
Potency [8]: inactive
Potency [9]: inactive
outcome [10]: inactive
outcome [11]: inactive
Potency [16]: inactive
Potency [12]: inactive
Potency [14]: inactive
outcome [17]: inactive

CC(Oc1ccc(Oc2ncc(C(F)(F)F)cc2Cl)cc1)C(=O)O (stereo not given)
Potency [1]: inactive
Potency [15]: inactive
outcome [3]: inactive
Potency [4]: inactive
Potency [6]: inactive
Potency [7]: inactive
Potency [8]: inactive
Potency [9]: inactive
outcome [10]: inactive
Potency [18]: inactive
Potency [13]: inactive
outcome [17]: inactive

CC(C)COP(=O)(OCC(C)C)OCC(C)C
Potency [1]: inactive
Potency [15]: inactive
outcome [3]: inactive
Potency [7]: inactive
Potency [8]: inactive
Potency [9]: inactive
outcome [10]: inactive
outcome [11]: inactive
Potency [16]: inactive
Potency [18]: inactive
Potency [12]: inactive
Potency [13]: inactive
outcome [17]: inactive

COC(C)(C)C
Potency [1]: inactive
Potency [15]: inactive
outcome [3]: inactive
Potency [7]: inactive
Potency (Aromatase (Homo sapiens)): inactive
Potency [8]: inactive
Potency [9]: inactive
outcome [10]: inactive
Potency [18]: inactive
Potency [12]: inactive
Potency [13]: inactive
Potency [14]: inactive
outcome [17]: inactive

C=C(C)CN(CC)c1c([N+](=O)[O-])cc(C(F)(F)F)cc1[N+](=O)[O-]
Potency [19]: inactive
Potency [15]: inactive
Potency [2]: inactive
outcome [3]: inactive
Potency [4]: inactive
activation ([5]; at 70.3 µM (top of the series)): 11.3% (inactive)
Potency [7]: inactive
Potency (Aromatase (Homo sapiens)): inactive
Potency [8]: inactive
Potency [9]: inactive
outcome [10]: inactive
Potency [16]: inactive
Potency [12]: inactive
Potency [13]: inactive
Potency [14]: inactive

O=NN1CCCCC1
Potency [1]: inactive
Potency [15]: inactive
outcome [3]: inactive
Potency [7]: inactive
Potency (Aromatase (Homo sapiens)): inactive
Potency [8]: inactive
Potency [9]: inactive
outcome [10]: inactive
outcome [11]: inactive
Potency [16]: inactive
Potency [12]: inactive
Potency [13]: inactive
Potency [14]: inactive
outcome [17]: inactive

CCOP(=S)(OCC)Oc1ncn(-c2ccccc2)n1
Potency [1]: inactive
Potency [15]: inactive
outcome [3]: inactive
Potency [4]: inactive
Potency [5]: 54.5 µM (active)
Potency [6]: inactive
Potency [7]: inactive
Potency (Aromatase (Homo sapiens)): inactive
Potency [8]: inactive
outcome [10]: inactive
outcome [11]: inactive
Potency [16]: inactive
Potency [18]: inactive
Potency [13]: inactive
Potency [14]: inactive
outcome [17]: inactive
